Source: PubChem BioAssay (Sanford-Burnham Center for Chemical Genomics)
Shown is part of a subset that was picked to be rich in hits.
DUSP3 inh – VHR1 (DUSP3) phosphatase inhibition. P51452. recombinant VHR phosphatase, colorimetric substrate read-out. inhibition, % at 20 µM. hit rate 0.7% among 50,000; in the data active = inhibition above about 60%
Target sequence (P51452 whole entry, looked up): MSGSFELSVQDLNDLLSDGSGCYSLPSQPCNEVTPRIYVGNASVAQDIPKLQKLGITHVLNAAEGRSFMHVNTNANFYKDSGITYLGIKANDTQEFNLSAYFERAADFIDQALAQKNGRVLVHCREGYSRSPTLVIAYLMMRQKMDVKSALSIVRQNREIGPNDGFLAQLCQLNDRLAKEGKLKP
Each line names hits and unclear results; the compound was inactive in the other large screens.

Cn1ccnc1SCC(=O)c1ccc(-c2ccccc2)cc1	none
O=C(Nc1ccccc1C(F)(F)F)c1ccc(-c2cc(Cl)ccc2Cl)o1	DUSP3 inh 112
Cc1cc(C)c(NC(=O)C2C3CCC4C(CCC32)C4(Cl)Cl)c(C)c1 (stereo not drawn)	DUSP3 inh 102.6
COc1ccc(C(=O)c2ccc(OC)c(N)c2)cc1N	none
CCOC(=O)C1=C(C)N=c2s/c(=C\c3ccc(N(C)C)o3)c(=O)n2C1c1ccc(F)cc1 (stereo not drawn)	none
COc1cc(/C=N/N=c2\sc3ccccc3n2C)ccc1O	none
N#CC1=C(SCC(N)=O)NC(=O)CC1c1cccs1 (stereo not drawn)	none
Cc1cc(Br)ccc1N1C(=O)/C(=C/c2cc(C)n(C)c2C)C(=O)NC1=S	none
O=C1CC(=O)N(c2cccc(Cl)c2)N1	DUSP3 inh 74.6
COc1ccc(NC(=O)C2C3CCC4C(CCC32)C4(Cl)Cl)cc1 (stereo not drawn)	none
Fc1ccc(NC(=S)Nc2cccc3ccccc23)cc1	none
CCc1ccc(N2C(=O)NC(=O)/C(=C/C=C/c3ccco3)C2=O)cc1	none
COc1ccc(C2CC(=O)C3=C(C2)Nc2ccccc2NC3c2ccc(OC)c(OC)c2)cc1 (stereo not drawn)	none
O=C(Nc1ccc([N+](=O)[O-])cc1)C1C2C3CCC(C3)C12 (stereo not drawn)	DUSP3 inh 84
CC1CCN(c2ccc(C=C3C(=O)c4ccccc4C3=O)cc2[N+](=O)[O-])CC1	none
COC(=O)C1=CNC=C(C(=O)OC)C1c1cccc(OCc2ccccc2)c1	none
Cc1ccc(N=C2NC(=O)/C(=C/c3ccc(F)cc3)S2)cc1Cl	none
CC(NC(=O)CSc1nnc(N)s1)c1ccccc1 (stereo not drawn)	none
CCOC(=O)c1cnc(-c2ccccc2)nc1NC	none
CC(C)c1ccc(/C=C2\SC(=S)NC2=O)cc1	none
CC1/C(=N\O)CC(c2ccco2)NC1c1ccco1 (stereo not drawn)	none
CCC(=O)Nc1nc(C23CC4CC(CC(C4)C2)C3)c(C)s1	none
Cc1cc(C)cc(N(CC(=O)NCC2CCCO2)S(=O)(=O)c2ccccc2)c1 (stereo not drawn)	none
O=C(Nc1ccc(Cl)cc1)c1ccc(-c2cccc(Cl)c2)o1	none
O=C(Nc1ccccc1)C1C2C3CCC(C3)C12 (stereo not drawn)	none
O=C(Nc1ccccc1)c1ccc(-n2cnnn2)cc1	none
Cc1ccc(C=C2C(=O)NC(=S)N(c3ccccc3F)C2=O)s1	none
Cc1ccc(C(=O)Nc2sc3c(c2C(=O)N2CCC(C)CC2)CCCC3)cc1	DUSP3 inh 87
CCOC(=O)c1c(NC(=O)COc2cc(C)ccc2C(C)(C)C)sc(C(C)=O)c1C	none
CCOc1ccccc1NC(=O)c1ccc(CN(c2ccccc2)S(C)(=O)=O)cc1	none
O=C(CSc1nc2ccccc2s1)OCC(=O)c1cccc([N+](=O)[O-])c1	none
COc1ccc(N2C(=O)NC(=O)/C(=C/c3ccc(-c4ccc(C(=O)O)cc4)o3)C2=O)cc1	none
CCOC(=O)C1=C(O)/C(=C/c2ccccc2)SC1=Nc1ccccc1	none
O=C(Nc1ccc(Cl)cc1)Nc1nnc(Cc2cccc(Br)c2)s1	none
O=C1c2ccccc2C(=O)N1CC(O)Cn1c2ccccc2c2ccccc21 (stereo not drawn)	none
Cc1ccc(C)c(NC(=O)C2C3C4CCC(C4)C23)c1 (stereo not drawn)	none
CCc1ccc2oc(-c3ccc(C)c(NS(=O)(=O)c4ccccc4)c3)nc2c1	none
O=C(Nc1ccc(OC(F)(F)C(F)F)cc1)c1ccc(Cl)c([N+](=O)[O-])c1	none
Cc1cccc(COc2ccc3c(c2)oc(=O)c2ccccc23)c1	DUSP3 inh 96.0
COC(=O)c1c(C)oc2ccc(OC(=O)N3CCOCC3)cc12	none
COc1ccc(N2C(=O)/C(=C/c3ccc(-c4cc(C(=O)O)ccc4Cl)o3)C(=O)NC2=S)cc1	none
O=C(Nc1ccc(Cc2ccc(NC(=O)C(F)(F)F)c([N+](=O)[O-])c2)cc1[N+](=O)[O-])C(F)(F)F	none
CCC(=O)N1c2ccccc2NC2=C(C(=O)CC(c3ccccc3)C2)C1c1ccc(F)cc1 (stereo not drawn)	DUSP3 inh 113
COc1ccc(-n2nc3cc(C)c(NC(=O)c4cc(Cl)ccc4OC)cc3n2)cc1	DUSP3 inh 109.6
Cc1ccc(S(=O)(=O)N2CCN(C(=O)c3cccc(F)c3)CC2)cc1	DUSP3 inh 101
COc1ccc(N2C(=O)NC(=O)/C(=C/c3ccc(I)o3)C2=O)cc1	DUSP3 inh 107
O=C1NN(c2ccc(Cl)c(Cl)c2)C(=O)/C1=C/c1cc([N+](=O)[O-])ccc1O	none
Cc1cc(OCCc2c(C)n[nH]c2C)ccc1Cl	none
CCCCCc1nc2sc3c(c2c(=O)n1N)CCCC3	none
Cc1ccc(OCC(=O)Nc2nc(-c3ccccc3)cs2)cc1C	DUSP3 inh 93.2
COc1cc(N)ccc1-n1c(C)ccc1C	DUSP3 inh 70
CC1(C)CC(=O)C2=C(C1)OC1=C(C(=O)CC(C)(C)C1)C2c1cn[nH]c1-c1ccccc1	none
COc1ccc(N2C(=O)/C(=C/c3cc(C)n(-c4ccccc4)c3C)C(=O)NC2=S)cc1	none
O=C(Nc1cc(Sc2ccccc2)cc([N+](=O)[O-])c1)c1ccc(F)c(F)c1	none
CC(C)Oc1ccccc1C1CC(=O)Nc2c1cc(Br)c1ccccc21 (stereo not drawn)	DUSP3 inh 108.2
CC1=NN(c2ccc(C)cc2)C(=O)/C1=C\c1ccc2c(c1)OCO2	none
COc1cc(/C=N/NC(=O)c2cccc([N+](=O)[O-])c2)cc(I)c1O	none
CC(C)OC(=O)c1c(-c2ccccc2)csc1N	none
COc1cccc(NC(=O)C2C3CCC4C(CCC32)C4(Cl)Cl)c1 (stereo not drawn)	none
COC(=O)C1C2C(=O)N(c3ccc([N+](=O)[O-])cc3)C(=O)C12c1ccc(C)cc1 (stereo not drawn)	DUSP3 inh 116
CCn1cc(/C=C2\C(=O)NC(=O)N(c3ccccc3)C2=O)c2ccccc21	none
CN1C(=O)C(=Cc2ccccc2OCc2ccccc2F)C(=O)N(C)C1=O	none
O=C1NC(=S)N(c2ccccc2)C(=O)/C1=C/c1cc(Br)c(O)c(Br)c1	none
O=C(Oc1ccc(-n2cnnn2)cc1)N1CCOCC1	DUSP3 inh 113.1
C/C(=N\N)C1(O)CCC2C3CCC4=C/C(=N\N)CCC4(C)C3CCC21C (stereo not drawn)	none
CCN(CC)C(=O)c1cn(-c2ccccc2)nc1-c1ccc(Br)cc1	none
Cc1ccccc1NC(=O)c1c(NC(=O)C(C)(C)C)sc2c1CCCC2	none
COc1cc(/C=C2\SC(=Nc3ccc(C)c(Cl)c3)NC2=O)ccc1O	DUSP3 inh 68.1
Cc1ccc(C(=O)Nc2ccccc2C(=O)NC(C)C(=O)O)cc1 (stereo not drawn)	none
COc1ccc(N2C(=O)NC(=O)/C(=C/c3ccc(-c4cccc(Cl)c4)o3)C2=O)cc1	none
CCCCCn1c(=O)c(C(=O)Nc2ccc(OC)cc2)c(O)c2ccccc21	none
CCOC(=O)COc1ccc(/C=C2\C(=O)NC(=O)N(C)C2=O)cc1OC	none
Cc1nnc(SCC(=O)NCC(=O)c2ccccc2)s1	none
O=C1NC(=S)N(c2ccccc2)C(=O)/C1=C/c1ccc(Cl)cc1Cl	none
c1cc2c(cc1CNC13CC4CC(CC(C4)C1)C3)OCO2	none
